# Data reported in PubChem BioAssay AID651642 (Sanford-Burnham Center for Chemical Genomics, 2012).
# Activity calls are given as the source filed them.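 Rule for the calls: active = average half-effect concentration of 10 µM or less in every one of the four cell panels; inactive = the rest.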
# System: H9c2
# Assay: protection of cardiomyocytes from stress damage, SAR follow-up, cell-based, panel, H9c2 and HL-1, H2O2, 2-deoxyglucose, ATP luminescence (AID 651642)
# Conditions: H9c2/HL-1 cardiomyocyte H2O2 oxidative damage, mean of runs, with H2O2
row,SMILES,outcome
1,COc1cc(-c2cc(C(=O)Nc3cccc(C(C)=O)c3)c3cccc(Cl)c3n2)cc(OC)c1OC,inactive
2,COc1ccc2c(c1OC)C(=O)N1c3ccccc3C(=O)N(Cc3ccccc3C)C21 (centres undefined),inactive
3,COc1cc(-c2cc(C(=O)Nc3cccc(C(C)=O)c3)c3cc(Br)ccc3n2)cc(OC)c1OC,inactive
4,COc1cc(-c2cc(C(=O)NCC(=O)Nc3cccc(C(C)=O)c3)c3ccccc3n2)cc(OC)c1OC,active
5,COc1ccc2c(c1OC)C(=O)N1c3ccccc3C(=O)N(Cc3cccc(F)c3)C21 (centres undefined),inactive
6,COc1cc(-c2cc(C(=O)Nc3cccc(C(=O)N(C)C)c3)c3ccccc3n2)cc(OC)c1OC,inactive
7,COc1cc(-c2cc(C(=O)NCC(=O)Nc3cccc(C(C)=O)c3)c3cc(Br)ccc3n2)cc(OC)c1OC,active
8,COc1cc(-c2cc(C(=O)Nc3cccc(C(=O)Nc4ccccc4)c3)c3ccccc3n2)cc(OC)c1OC,active
9,COc1ccc(NC(=O)CNC(=O)c2cc(-c3cc(OC)c(OC)c(OC)c3)nc3ccccc23)cc1,inactive
10,COc1cc(-c2cc(C(=O)Nc3cccc(C(C)=O)c3)c3ccc(Cl)cc3n2)cc(OC)c1OC,inactive
11,COc1cccc(CNC(=O)CNC(=O)c2cc(-c3cc(OC)c(OC)c(OC)c3)nc3ccccc23)c1,active
12,CCNC(=O)c1cccc(NC(=O)c2cc(-c3cc(OC)c(OC)c(OC)c3)nc3ccccc23)c1,active
13,CCOC(=O)c1cccc(NC(=O)c2cc(-c3cc(OC)c(OC)c(OC)c3)nc3ccc(OC)cc23)c1,active
14,COc1cc(-c2cc(C(=O)NCC(=O)Nc3cccc(C(C)=O)c3)c3cc(C)ccc3n2)cc(OC)c1OC,inactive
